# Experimental data as given in the supplement of paper PMC9135407.
# Where “and” joins values, the source holds several entries; their conditions need not be identical. Equal entries are not always repeated. Structures can show the parent of a compound that is named as a salt. About 620 (11%) of roughly 5,800 compounds showed activity. The full list was thinned out, with actives kept by preference. Values without a mark were called inactive.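 The calls were made as follows: active = score above a cut-off or among the top three wells of a plate; in these data no inactive exceeds 0.85.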
# Tested on: primary human hepatic stellate cells (donor 1)
# Assay: scaled lipid accumulation score (0 = DMSO-like, 1 = nortriptyline-like); higher = stronger HSC inactivation (lipid re-accumulation), active = hit call of the paper
# Conditions: 48 h
# [1] = library stock concentration: 1 mM
# [2] = library stock concentration: 10 mM
# [3] = library stock concentration: 3.33 mM
# [4] = library stock concentration: 5.3 mM
# [5] = library stock concentration: 80 uM
# [6] = library stock concentration: 400 uM
# [7] = library stock concentration: 2 mM
# [8] = library stock concentration: 6.4 mM
smiles,measurement,setting,value
CCCCC/C=C\C/C=C\C/C=C\CCCCC(=O)O [.gamma.-Linolenic Acid],scaled lipid accumulation score,[1],0.011
CCCCC/C=C\C/C=C\C/C=C\CCCCC(=O)O [Gamma-linolenic acid (18:3 n-6)],scaled lipid accumulation score,[1],0.024
OC(CCCN1CCCCC1)(c1ccccc1)c1ccccc1 [Diphenidol hydrochloride],scaled lipid accumulation score,,0.315
OCCOCCN1CCN(C(c2ccccc2)c2ccc(Cl)cc2)CC1 (stereo unspecified) [Hydroxyzine pamoate],scaled lipid accumulation score,library stock concentration: 2.6 mM,0.044
same,scaled lipid accumulation score,[2],0.142
OCCOCCN1CCN(C(c2ccccc2)c2ccc(Cl)cc2)CC1 (stereo unspecified) [Hydroxyzine dihydrochloride],scaled lipid accumulation score,,0.453
Cl.Clc1ccc(CCCOCCCN2CCCCC2)cc1,scaled lipid accumulation score,[2],1.05 (active)
OCCOCCN1CCN(C(c2ccccc2)c2ccc(Cl)cc2)CC1 (stereo unspecified) [Hydroxyzine 2HCl],scaled lipid accumulation score,[3],0.1
same,scaled lipid accumulation score,[2],0.631
OC(CCCN1CCCCC1)(c1ccccc1)c1ccccc1 [Diphenidol HCl],scaled lipid accumulation score,[3],≤ 0
same,scaled lipid accumulation score,[2],0.007
CCCCC[C@H](O)/C=C/[C@@H]1[C@@H](C/C=C\CCCC(=O)NCCO)[C@@H](O)C[C@H]1O [Prostaglandin F2.alpha. Ethanolamide],scaled lipid accumulation score,[1],≤ 0
Nc1ncnc2c1ncn2[C@@H]1O[C@H](CO)C[C@@H]1O [3'-deoxydenosine],scaled lipid accumulation score,[2],≤ 0
CC(C)(C)NCC(O)c1ccc(O)c(CO)c1 (racemic) [Albuterol (+/-)],scaled lipid accumulation score,[2],0.068
CO/N=C(\C(=O)N[C@@H]1C(=O)N2C(C(=O)O)=C(CSc3nnnn3C)CS[C@H]12)c1csc(N)n1,scaled lipid accumulation score,[2],≤ 0
CC(C)=CCCC(C)(OC1OC(COC2OCC(O)C(O)C2O)C(O)C(O)C1O)C1CCC2(C)C1C(O)CC1C3(C)CCC(OC4OC(CO)C(O)C(O)C4O)C(C)(C)C3CCC12C (stereo unspecified) [Gynostemma Extract],scaled lipid accumulation score,[3],0.01
same,scaled lipid accumulation score,[2],≤ 0
O=C(CCCN1CCC(O)(c2ccc(Cl)cc2)CC1)c1ccc(F)cc1 [Haloperidol hydrochloride],scaled lipid accumulation score,[2],0.78
O=C(CCCN1CCC(O)(c2ccc(Cl)cc2)CC1)c1ccc(F)cc1 [Haloperidol HCl],scaled lipid accumulation score,[4],0.419
O=C(CCCN1CCC(O)(c2cccc(C(F)(F)F)c2)CC1)c1ccc(F)cc1 [Trifluperidol 2HCl],scaled lipid accumulation score,library stock concentration: 4.9 mM,0.327
NC(=O)C1(N2CCCCC2)CCN(CCCC(=O)c2ccc(F)cc2)CC1,scaled lipid accumulation score,[2],≤ 0
O=C(CCCN1CCC(O)(c2ccc(Cl)cc2)CC1)c1ccc(F)cc1 [Haloperidol] [listing 1 of 2 here],scaled lipid accumulation score,,0.589
same,scaled lipid accumulation score,[3],0.302
same,scaled lipid accumulation score,[4],0.447
same,scaled lipid accumulation score,[2],0.787 and 0.814 and 0.297
O=C(CCCN1CCC(O)(c2ccc(Br)cc2)CC1)c1ccc(F)cc1 [Bromperidol],scaled lipid accumulation score,,0.632
same,scaled lipid accumulation score,library stock concentration: 4.8 mM,0.429
Cl.O=C(CCCN1CCC(O)(c2cccc(C(F)(F)F)c2)CC1)c1ccc(F)cc1 [Trifluperidol hydrochloride],scaled lipid accumulation score,[2],0.88 (active)
O=C(CCCN1CCC(O)(c2ccc(Cl)cc2)CC1)c1ccc(F)cc1 [Haloperidol] [listing 2 of 2 here],scaled lipid accumulation score,[2],1.12 (active)
COc1ccc(C2(CNC(=O)c3ccc(NC(=O)c4ccco4)cc3)CCOCC2)cc1,scaled lipid accumulation score,[5],≤ 0
same,scaled lipid accumulation score,[6],≤ 0
same,scaled lipid accumulation score,[7],≤ 0
same,scaled lipid accumulation score,[2],≤ 0
CCCCC[C@H](O)/C=C/[C@@H]1[C@@H](C/C=C\CCCCO)[C@@H](O)C[C@H]1O [Prostaglandin F2.alpha. Alcohol],scaled lipid accumulation score,[1],≤ 0
"CCCn1c(=O)c2[nH]c(-c3ccc(S(=O)(=O)O)cc3)nc2n(CCC)c1=O [1,3-Dipropyl-8-p-sulfophenylxanthine]",scaled lipid accumulation score,[2],0.108
CC1=C(C(=O)OC(C)C)C(c2cccc([N+](=O)[O-])c2)C(C(=O)OC2CN(C(c3ccccc3)c3ccccc3)C2)=C(N)N1 (stereo unspecified) [Azelnidipine],scaled lipid accumulation score,[3],0.061
same,scaled lipid accumulation score,[2],0.189
O=C(CCC/C=C\C[C@@H]1[C@@H](/C=C/[C@@H](O)CCc2ccccc2)[C@H](O)C[C@@H]1O)NC(CO)CO [17-phenyl trinor Prostaglandin F2.alpha. serinol amide],scaled lipid accumulation score,[1],0.062
COCCOc1nc(-c2ccc(Cl)c(Cl)c2)n(-c2ccc(NC(=O)CCl)cc2)n1 [MI-2 (MALT1 inhibitor)],scaled lipid accumulation score,[3],0.584
same,scaled lipid accumulation score,[2],0.62
COc1ccc(NC(=O)c2cc(OCCCN(C)C)nn2Cc2ccccc2)cc1.Cl [CFM 1571 hydrochloride],scaled lipid accumulation score,[2],1.11 (active)
COc1cc(NC(=O)c2ccccn2)ccc1Cl,scaled lipid accumulation score,[3],≤ 0
same,scaled lipid accumulation score,[2],≤ 0
O=C(O)CCC/C=C\CC1C(O)CC(O)C1/C=C/C(O)COc1cccc(Cl)c1 (stereo unspecified) [Cloprostenol],scaled lipid accumulation score,[1],≤ -0.021
O=C(O)CCC/C=C\CC1C(O)CC(O)C1/C=C/C(O)COc1cccc(Cl)c1 (stereo unspecified),scaled lipid accumulation score,[2],≤ -0.001
CC1CC(OC(=O)C(O)c2ccccc2)CC(C)(C)N1C (stereo unspecified) [Eucatropine hydrochloride],scaled lipid accumulation score,,≤ 0
same,scaled lipid accumulation score,library stock concentration: 6.1 mM,≤ -0.001
same,scaled lipid accumulation score,[2],≤ 0
CC1O[C@H](O[C@]2(O[C@H]3CC[C@@]4(C)C(=CC[C@H]5[C@@H]6C[C@H]7[C@H]([C@H](C)[C@H]8CC[C@H](C)CN87)[C@@]6(C)CC[C@@H]54)C3)C[C@@H](O[C@@H]3OC(CO)[C@@H](O)[C@@H](O)C3O)[C@@H](O)C(CO)O2)C(O)[C@@H](O)[C@H]1O (stereo partly drawn) [Solanine alpha],scaled lipid accumulation score,,≤ 0
CNC(=C[N+](=O)[O-])NCCSCc1ccc(CN(C)C)o1 [Ranitidine hydrochloride],scaled lipid accumulation score,,≤ 0
same,scaled lipid accumulation score,[2],≤ 0 and ≤ -0.006
Cc1ccc(NC(=O)NCCSCc2ccc(CN(C)C)o2)cc1Cl,scaled lipid accumulation score,[2],0.931 (active)
CNC(=C[N+](=O)[O-])NCCSCc1ccc(CN(C)C)o1 [Ranitidine],scaled lipid accumulation score,[3],≤ 0
same,scaled lipid accumulation score,[8],≤ 0
same,scaled lipid accumulation score,[2],0.049 and ≤ 0
CNC(=C[N+](=O)[O-])NCCSCc1ccc(CN(C)C)o1 [Ranitidine HCl],scaled lipid accumulation score,[8],≤ 0
CN(C)C/C=C/C(=O)Nc1cccc(Nc2ncc3c(n2)N(C)c2ccccc2C(=O)N3C)c1,scaled lipid accumulation score,[5],≤ -0.009
same,scaled lipid accumulation score,[6],0.1
same,scaled lipid accumulation score,[7],0.846
same,scaled lipid accumulation score,[2],0.566
CN(C)C/C=C/C(=O)Nc1ccc(C(=O)Nc2cccc(Nc3nccc(-c4cccnc4)n3)c2)cc1,scaled lipid accumulation score,[2],1.15 (active)
Cc1cc(NC(=O)c2cccc(NC(=O)C=CCN(C)C)c2)ccc1Nc1nccc(-c2cccnc2)n1,scaled lipid accumulation score,[3],1.08 (active)
same,scaled lipid accumulation score,[2],1.02 (active)
CN(C)C/C=C/C(=O)Nc1ccc(C(=O)Nc2cccc(Nc3ncc(Cl)c(-c4c[nH]c5ccccc45)n3)c2)cc1,scaled lipid accumulation score,[5],0.587
same,scaled lipid accumulation score,[6],0.669
same,scaled lipid accumulation score,[7],0.638
same,scaled lipid accumulation score,[2],0.41
C[C@@H]1CC2C3C[C@H](F)C4=CC(=O)C=C[C@]4(C)[C@@]3(F)[C@@H](O)C[C@]2(C)[C@@]1(O)C(=O)COC(=O)C(C)(C)C (stereo partly specified) [Flumethazone pivalate],scaled lipid accumulation score,library stock concentration: 4 mM,0.012
same,scaled lipid accumulation score,[2],≤ 0
"c1ccc2c(-c3ccncc3)c[nH]c2c1 [Rho Kinase Inhibitor III, Rockout]",scaled lipid accumulation score,[3],≤ 0
COc1ccc(-c2ccc3cc(C(=O)O)ccc3c2)cc1C12CC3CC(CC(C3)C1)C2,scaled lipid accumulation score,[2],0.008
COc1ccc(-c2ccc3cc(C(=O)O)ccc3c2)cc1C12CC3CC(CC(C3)C1)C2 [Adapalene],scaled lipid accumulation score,[3],≤ 0
same,scaled lipid accumulation score,[2],≤ 0
COc1cc(-c2cc(-c3cccc(O)c3)cnc2N)cc(OC)c1OC,scaled lipid accumulation score,[3],≤ -0.009
same,scaled lipid accumulation score,[2],≤ 0
"CC(=O)NC(CC(=O)O)C(=O)O (racemic) [Aspartic acid, N-acetyl (R,S)]",scaled lipid accumulation score,,0.182
N[C@H](Cc1ccccc1)C(=O)O [D-phenylalanine],scaled lipid accumulation score,[2],≤ -0.022
N/C(=N\C(=O)c1nc(Cl)c(N)nc1N)NCc1ccccc1 [Benzamil hydrochloride],scaled lipid accumulation score,,0.168
Cl.N/C(=N\C(=O)c1nc(Cl)c(N)nc1N)NCc1ccc(Cl)cc1Cl,scaled lipid accumulation score,library stock concentration: 11.8 mM,0.876 (active)
Cl.N/C(=N\Cc1ccccc1)NC(=O)c1nc(Cl)c(N)nc1N,scaled lipid accumulation score,library stock concentration: 14 mM,1.1 (active)
NC(=O)NC(=O)Cc1ccccc1 [Phenacemide],scaled lipid accumulation score,[2],≤ 0
Cl.N/C(=N\C(=O)c1nc(Cl)c(N)nc1N)NCc1ccccc1 [Benzamil hydrochloride],scaled lipid accumulation score,[2],1.09 (active)
N/C(=N\C(=O)c1nc(Cl)c(N)nc1N)NCc1ccccc1 [Benzamil],scaled lipid accumulation score,library stock concentration: 6.3 mM,0.287
"CCCCC/C=C\CCCC/C=C\C/C=C\CCCC(=O)O [5(Z),8(Z),14(Z)-Eicosatrienoic Acid]",scaled lipid accumulation score,[1],≤ 0
CCCCC[C@H](O)/C=C/[C@@H]1[C@H](C/C=C\CCCC(=O)O)[C@@H](O)C[C@H]1O [8-iso Prostaglandin F2.alpha.],scaled lipid accumulation score,[1],≤ 0
CC(C)(C)n1nc(-c2cccc3ccccc23)c2c(N)ncnc21 [1-Naphthyl PP1],scaled lipid accumulation score,[2],0.016
"CC(C)(C)C#Cc1cc(N(C(=O)[C@H]2CC[C@H](C)CC2)[C@H]2CC[C@H](O)CC2)c(C(=O)O)s1 [VX-222 (VCH-222, Lomibuvir)]",scaled lipid accumulation score,[3],≤ 0
same,scaled lipid accumulation score,[2],0.047
Cc1c(O)c(=O)ccn1C,scaled lipid accumulation score,[2],≤ 0
O.O.O.O.O=C([O-])CC(O)(CC(=O)[O-])C(=O)[O-].[Li+].[Li+].[Li+] [Lithium citrate],scaled lipid accumulation score,library stock concentration: 9.5 mM,≤ 0
same,scaled lipid accumulation score,[2],0.016
